Compound activity (PubChem)
IEC-6 tox: cytotoxicity in IEC-6 intestinal epithelial cells, primary screen, cytotoxicity control for KLF5 inhibitor project, cell-based, luminescence; IEC-6 cytotoxicity, luminescence viability; actives 0.78% (n = 290,000); inhibition, % at 5 µM
KLF5 inhibitor: KLF5 expression inhibitors, primary screen, DLD-1 cells, luminescence | AID 1700, 2009 | inhibition, % at 5 µM | actives 0.23% (n = 290,000) | DLD-1 KLF5 promoter-luciferase reporter;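 active = inhibition above a per-plate limit of that plate's mean compound inhibition plus 3 SD, cut at about 60% in these data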;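 note: higher means less KLF5 promoter-driven luciferase light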
aSyn 5UTR inh: MLPCN primary screen, SNCA 5' untranslated region; actives 0.82% (n = 300,000); AID 1813, 2009; alpha-synuclein 5'UTR reporter, inhibitor activity; inhibition, % (tested at 7.5 µM); in the data active = inhibition above about 60%; inconclusive = no clear call, values can overlap the other calls;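 note: H4 neuroglioblastoma cells stably carrying SNCA 5'UTR luciferase fusion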
BaF3 parental: parental Ba/F3 cell viability inhibition, counter-screen for JAK2V617F inhibitor project, murine pro-B, CellTiter-Glo luminescence; AID 1486, 2009; inhibition, % at 5.6 µM; CellTiter-Glo ATP luminescence; actives 1.1% (n = 220,000);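 active = inhibition above a per-campaign cutoff, the mean inhibition of all tested compounds plus 3 SD, cut at about 27% in these data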
Ba/F3 V617F tox: reduced viability of JAK2V617F-dependent Ba/F3 cells, primary screen, JAK2V617F inhibitor project, cell-based, Ba/F3 EpoR-JAK2V617F, luminescence | actives 1.1% (n = 220,000) | ATP luminescence | inhibition, % at 5.6 µM | AID 1446, 2008;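 active = inhibition above the campaign mean plus 3 SD over all tested compounds, cut at about 24% in these data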;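 note: cytokine-independent growth of Ba/F3 cells driven by EpoR plus mutant JAK2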
APP 5UTR inh: inhibitors of APP translation via 5'UTR reporter, primary screen, APP 5'UTR luciferase, SH-SY5Y cells; inhibition, % at 2 µM; actives 0.82% (n = 190,000); SH-SY5Y APP 5'UTR-luciferase reporter, luminescence;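 active = inhibition above a set limit, derived from the sample mean plus 3 SD, cut at about 45% in these data; inconclusive = one replicate passes the limit while the other fails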
IEC-6 tox confirm: cytotoxic compounds in IEC-6 epithelial cells, confirmation, cytotoxicity control, cell-based, luminescence; shares compounds with IEC-6 tox; IEC-6 rat intestinal epithelial viability; inhibition, % at 5 µM; actives 63% (n = 1,900)
A number is an active result; 0 = inactive; ? = inconclusive; - = no result given. This is a sample that favours compounds with a hit; in the whole collection about 2.2% have one here. Cut-off read from the data, not from the text of the source, unless noted: active = inhibition above about 22%; inactive = the rest.

SMILES	IEC-6 tox	KLF5 inhibitor	aSyn 5UTR inh	BaF3 parental	Ba/F3 V617F tox	APP 5UTR inh	IEC-6 tox confirm
COC(=O)c1cc(C(=O)N2CCN(c3cccc(C)c3C)CC2)cc([N+](=O)[O-])c1	37	0	78	68	49	77	33
CN1CCc2nc(NC(=O)COc3ccc4ccccc4c3)sc2C1	38	0	0	0	0	0	0
COc1ccc(-c2[nH]ncc2CN(C)CCCN2CCOCC2)cc1F	0	0	0	0	0	0	-
O=C(C1CCCCC1)N1CCN=C1SCc1cccnc1	0	0	0	0	0	0	-
COc1ccc(Nc2nnc(SCC(=O)Nc3ccc4[nH]c(=O)[nH]c4c3)s2)cc1	0	0	0	0	0	0	-
COc1ccc(-n2c(=O)c3ccccc3n(CC(=O)NCC3CCCO3)c2=O)cc1 (configuration not stated)	0	0	0	-	-	-	-
CCOc1cccc(-c2nnc3n2N=C(c2cc(OC)ccc2OC)CS3)c1	58.3	0	62.9	80.9	79.7	88.4	51.6
CC[n+]1c(/C=C/c2ccc(N(C)C)cc2)ccc2ccccc21	48	0	0	95	101	0	76
CC1CCCN(S(=O)(=O)c2ccc(C(=O)Nc3nnc(-c4ccco4)o3)cc2)C1 (configuration not stated)	25	0	0	-	-	-	0
COc1ccc(-c2ccnc(-c3ccncc3)n2)cc1	30	0	0	0	0	-	0
CC(C)(C)c1ccc(C(=O)NNc2ccc(F)cc2F)cc1	0	0	0	0	0	-	-
CCc1ccccc1N(C)S(=O)(=O)c1ccc(-c2cc(C)no2)s1	47	0	0	-	-	-	0
CC(=O)N(Cc1cc(=O)[nH]c2ccccc12)c1ccccc1	0	0	0	0	0	0	-
Cc1nn(-c2ccc(Cl)cc2)c(=O)c2ccccc12	0	0	0	0	0	0	-
CCn1cc(CNC(=O)c2cc(COc3ccc(F)cc3Cl)on2)cn1	0	0	0	0	0	0	-
CC1(C)CC(=O)C2=C(C1)NC(Nc1nc3ccccc3o1)=NC2c1ccccn1 (configuration not stated)	23	0	0	0	0	0	0
Cc1cc2ccccc2n1CCNC(=O)C(C)Oc1ccccc1 (configuration not stated)	0	0	0	0	0	0	-
O=C(NCc1ccccc1Cl)C1CCC(CNc2nc(=S)[nH]c3ccccc23)CC1 (configuration not stated)	0	0	0	0	0	0	-
COc1ccccc1-c1noc(CCC(=O)NC2CCCCC2)n1	0	0	0	-	-	-	-
Cc1ccc(-c2ccnc3c(Br)c(C)nn23)cc1	28	0	0	-	-	-	0
CC(=O)c1c2c3c(c(Br)ccc3n(C)c1=O)C(=O)c1ccccc1-2	44	0	0	-	-	-	0
O=C(O)C1OC(Oc2cc3oc(-c4ccccc4)cc(=O)c3c(O)c2O)C(O)C(O)C1O (configuration not stated)	0	0	0	0	0	0	-
CCCCOCCCNC(=O)N[C@H](C(=O)OC)C(C)C	0	0	0	0	0	0	-
Cc1ccc(/C=N/NC(=O)c2c(C)nc3ccc(Br)cn23)cc1	69	63	80	-	-	-	45
CCCOc1ccc(S(=O)(=O)n2cc(Br)c(=O)[nH]c2=O)cc1	0	0	0	0	0	0	-
SMILES	IEC-6 tox	KLF5 inhibitor	aSyn 5UTR inh	BaF3 parental	Ba/F3 V617F tox	APP 5UTR inh	IEC-6 tox confirm
CCCC(C)NC(=O)CN1C(=O)c2cccc3cccc1c23 (configuration not stated)	0	0	0	-	-	-	-
Cc1cc(C(=O)N/N=C/c2cccs2)n[nH]1	0	0	0	0	0	0	-
COc1cc2[nH]c(C(=O)Nc3ccc(F)cc3)cc2c(OC)c1OC	57	0	0	-	-	-	27
COc1ccc(OC)c(C2=Nn3c(nnc3-c3cc(OC)c(OC)c(OC)c3)SC2)c1	0	0	0	0	0	0	-
CC(=O)c1ccc(NC(=O)[C@@H]2CCCN2C(=O)OC(C)(C)C)cc1	0	0	0	-	-	-	-
COC(=O)c1cc(C(=O)c2c(C)cc3ccccn23)cc([N+](=O)[O-])c1	44	0	0	-	-	-	48
O=C(c1c(F)cccc1F)N1CCN(CCOc2ccccc2)CC1	0	0	0	-	-	-	-
Cc1ccc2nc(NCc3ccccc3)[nH]c2c1	82	0	0	76	85	0	51
COc1ccc(C2=NN(C(=O)CSc3nnc(C)n3C)C(c3ccco3)C2)cc1 (configuration not stated)	0	0	0	0	0	0	-
CCc1ccc(C2=Nn3c(nnc3-c3cccs3)SC2)cc1	51.7	0	0	0	0	0	34.7
Cc1[nH]c2ccccc2c1/C=N/NC(=O)c1cc(-c2ccncc2)nc2ccccc12	40	0	0	-	-	-	54
COc1ccc(N2C(N)=NC(N)=NC2(C)C)cc1	53	0	81	99	98	0	0
COc1ccc(-n2nc(C#N)c(Cl)cc2=O)cc1	29	0	-	0	0	95	0
CCCc1cc(=O)oc2cc(OCc3ccc(C(=O)O)o3)ccc12	0	0	0	-	-	-	-
CC(C)N(C(=O)COc1ccc(Br)cc1Cl)C(C)C	0	0	0	0	0	0	-
O=C(Nc1ccc(-n2ccc(C(F)(F)F)n2)cc1)Nc1cccc(Cl)c1	23	0	0	63	54	-	48
O=C(CSCc1ccccc1)Nc1nccs1	0	0	0	0	0	0	-
O=C(NC1CCCC1)c1ccc(Br)c(S(=O)(=O)N2CCCCC2)c1	0	0	0	-	-	-	-
O=C(N/N=C/c1ccc2c(c1)OCO2)c1cccc2ccccc12	28	0	0	-	-	-	25
COc1ccc(C(CC(=O)N2CCCCC2)c2c(OC)cc(OC)c3ccc(=O)oc23)cc1 (configuration not stated)	-	-	0	-	-	-	-
Cc1cnc(NC(=O)CCc2ccccc2)s1	31.0	0	0	-	-	-	0
CC(C)c1ccc(-c2cc(C(=O)N3N=C(C(F)F)CC3(O)C(F)F)c3ccccc3n2)cc1 (configuration not stated)	0	0	0	0	0	0	-
Cc1ccc2cc(/C=N/NC(=O)[C@H](C)NC(=O)OC(C)(C)C)c(Cl)nc2c1	0	0	0	0	0	0	-
O=C(CCc1ccccc1)Nc1ccc(Cl)cn1	67.8	0	0	50.9	67.2	75.3	40.4
O=C(NCc1ccccc1)c1nc(S(=O)(=O)Cc2ccccc2)ncc1Cl	52	0	0	-	-	-	24
COc1ccc(/C=N/NC(=O)CCn2cnc(-c3ccccc3)c2-c2ccccc2)cc1OC	71	0	0	63	58	80	46
